High-throughput results (PubChem BioAssay)
KB-3-1 cytotox: kills parental KB-3-1 adenocarcinoma cells; Potency, µM (series often up to 46.1 µM), usual class: cytotoxic; 1.4% of 400,000 active; KB-3-1 viability, CellTiter-Glo ATP luminescence, 72 h; AID 1347075; note: potency is the fitted concentration of half-maximal effect; nearly all actives have a fitted effect of over 60% in size
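Cytotoxicity in the drug-sensitive parental line KB-3-1 was scored as loss of CellTiter-Glo luminescence following 72 h incubation with compound. Values come from curve fitting of normalized concentration-response data.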
Nrf2 inh: blocks Nrf2 signaling; A549 ARE-Fluc reporter, luciferase luminescence, 18-24 h; Potency, µM (titrated, usually from 46 µM), for the others: at the highest dose activity change, negative = inhibition, usual class: inhibitors; 2.1% of 360,000 active; AID 504444; note: potency is the fitted concentration of half-maximal effect; nearly all actives have a fitted effect of over 60% in size
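Concentration-response testing used A549 ARE_Fluc cells at 5000 cells/well. Following an 18-24 h compound incubation, viability was read by fluorescence (Ex 405/Em 525) and luciferase output by luminescence.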
A549 viability: A549 cytotoxicity, counter-screen for Nrf2 inhibitors; A549 ARE-Fluc cells, CellTiter-Fluor viability, 18-24 h; Potency, µM (titrated, usually from 46 µM), without a hit: top-dose activity change, negative = cytotoxicity, hits mostly inhibitors; 0.16% of 390,000 active; AID 504648; note: potency is the fitted concentration of half-maximal effect
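Cytotoxicity counterscreen: CellTiter-Fluor fluorescence was measured in A549 ARE_Fluc cells after 18-24 h of compound exposure in a concentration series. The subsequent BugLite luminescent read reports ARE-luciferase activity.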
KB-V1 MDR tox: KB-V1 MDR subline cytotoxicity; Potency, µM (top dose mostly 46.1 µM), usual class: cytotoxic; KB-V1 MDR cells viability, CellTiter-Glo, 72 h; 3.4% of 400,000 active; note: potency is the fitted concentration of half-maximal effect; nearly all actives have a fitted effect of over 60% in size
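Cells of the MDR subline KB-V1 are plated, dosed with compound at multiple concentrations, and incubated 72 h at 37 degrees C; CellTiter-Glo is then added and luminescence read after 10 min.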
PI4K2A block: PI4K2A (human) kinase inhibition; AID 1346378; purified PI4K2A, ADP-Glo luminescence, 1 h; active compounds read low; activity change, negative = inhibition, % at 76.9 µM; Q9BTU6; 0.13% of 420,000 active; in the data active = activity change below about -50%; inconclusive = mostly about -30% to -49%;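 note: -100% = wells without enzyme as full effect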
Target sequence (Q9BTU6 whole entry, looked up): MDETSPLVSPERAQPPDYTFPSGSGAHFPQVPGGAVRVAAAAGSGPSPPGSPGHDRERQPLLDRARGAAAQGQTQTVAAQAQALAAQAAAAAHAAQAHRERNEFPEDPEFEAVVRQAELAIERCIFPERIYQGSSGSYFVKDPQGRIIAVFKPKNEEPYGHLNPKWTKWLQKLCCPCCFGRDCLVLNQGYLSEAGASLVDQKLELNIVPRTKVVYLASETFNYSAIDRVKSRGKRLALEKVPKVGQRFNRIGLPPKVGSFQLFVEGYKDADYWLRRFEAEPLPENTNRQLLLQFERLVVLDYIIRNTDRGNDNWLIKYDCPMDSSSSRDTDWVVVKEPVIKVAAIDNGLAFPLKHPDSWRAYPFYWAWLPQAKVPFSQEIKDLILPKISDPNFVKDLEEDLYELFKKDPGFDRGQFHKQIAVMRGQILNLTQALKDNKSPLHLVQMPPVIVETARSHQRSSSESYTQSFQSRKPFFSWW
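PI4K2A activity was measured by ADP-Glo luminescence: enzyme (4 ug/mL stock) and phosphatidylinositol (1.2 mM stock) in Tris pH 7.5/MgCl2/EGTA/Triton X-100 buffer were reacted with ATP (300 microM stock) for one hour at ambient temperature.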
Giardia killer: Giardia lamblia killing. AID 540267. 0.15% of 340,000 active. Giardia lamblia trophozoite viability. activity change, % at 7.66 µM, hits read low; in the data active = activity change below about -80%; inconclusive = between about -30% and that limit;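 note: parasites exposed to compound for two days anaerobically before the ATP read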
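Viability, read as ATP luminescence: trophozoites at 100 cells/well, compound added, 48 hrs anaerobic at 37 deg C, then 15-30 min room-temperature development before reading.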
Numbers without * were called inactive; i = inactive; ? = inconclusive; . = not tested or not shown; ! = repeats disagree; [ ] = remark or other dose. Most compounds without a hit are left out; they make up all but 5.7% or so of the library. Unless noted, calls come from the whole dose curve; as a rule, active = well fitted curve in the direction sought with a large enough effect; inconclusive = small, poorly fitted or top-dose-only effect, or another doubt; inactive = no such curve, though single readings can be large; an effect the other way counts as inactive or inconclusive. Unless noted, % is set by controls: 0 for no effect and ±100 for the full control effect.

SMILES | KB-3-1 cytotox | Nrf2 inh | A549 viability | KB-V1 MDR tox | PI4K2A block | Giardia killer
O=C(CSc1nnc(-c2ccccc2)n1-c1ccccc1)c1cccs1 | i | -12.6% | 10.0% | 20.6µM* | -2.7 | -5.1
COc1ccccc1N1CCN(/N=C/c2cc(OC)c(OC)c(OC)c2)CC1 | i | -3.6% | 5.3% | 14.6µM* | 2.5 | 2.6
Cn1c(CS(=O)Cc2c(Cl)cccc2Cl)nnc1SCc1c(Cl)cccc1Cl (configuration not stated) | i | . | -6.6% | 5.8µM* | 4.3 | -2.2
CCOC(=O)c1nc(N2CCN(C(=O)OCC)CC2)c2c3c(sc2n1)CCCC3 | i | 25.9µM* | -6.8% | i | 0.2 | 5.5
O=C(c1ccc(S(=O)(=O)NCC2CCCO2)cc1)N1CCN(c2cccc(Cl)c2)CC1 (configuration not stated) | ? | 13µM* | 1.9% | i | 3.9 | -7.5
FC(F)(F)c1nnc2sc(-c3ccccn3)nn12 | i | -25.7% | -14.8% | i | 7.5 | 1.6
COc1cc(CN(C)C)cc(C=O)c1O | i | -1.1% | 5.1% | i | -4.5 | -7.7
COc1cccc(CN2CCC2(C)C(=O)Nc2cccc(Oc3ccccc3)c2)c1F (configuration not stated) | ? | . | . | 7.31µM* | 2.4 | .
COc1ccc(-c2noc(N3CCC(C(=O)N4CCN(c5ccccn5)CC4)CC3)n2)cc1 | i | 18.4µM* | -26.9% | 5.8µM* | -8.9 | 5.8
O=C(COc1ccc(NC(=O)c2cccs2)cc1)c1ccc(F)cc1 | . | 16.4µM* | -18.5% | . | 1.8 | -15.5
CCc1nc(SCC(=O)NCCc2ccccc2)c2oc3ccccc3c2n1 | i | -2.5% | 1.0% | 18.4µM* | -0.8 | -5.5
COc1ccccc1CNC(=O)C(Cc1c[nH]c2ccccc12)NC(=O)OCc1ccccc1 (configuration not stated) | ? | ? | -15.6% | 18.4µM* | -1.3 | -11.0
CC(C)CCNc1ncnc2c1nnn2Cc1ccccc1Cl | i | -13.1% | -0.3% | 13µM* | 0.9 | 8.6
COc1ccccc1CNC(=O)CCCn1c(=O)c2cccn2c2ccccc21 | . | ? | -19.6% | . | 3.1 | .
Cc1cc(Cl)ccc1NC(=S)NCCC(c1ccccc1)c1ccccc1 | ? | 15.8µM* | ? | ? | 16.3 | 9.8
O=c1c(O)c(-c2ccccc2)oc2cc(O)cc(O)c12 | i | 3.6% | 2.9% | i | -1.4 | -22.4
CCNc1nc(N)nc(-c2cc(Cl)ccc2O)n1 | ? | 16.5% | -11.3% | ? | 0.8 | -9.0
CCn1c(SC(C)C(=O)NCc2ccco2)nnc1-c1ccccc1 (configuration not stated) | ? | . | . | i | . | .
O=C(CCS(=O)(=O)c1ccc(F)cc1)Nc1ccc(N2CCN(Cc3ccccc3)CC2)cc1 | i | 21.6% | 10.6% | 18.4µM* | 3.5 | -15.2
Cc1cc(C)n2nc(SCC3COc4ccccc4O3)nc2n1 (configuration not stated) | i | ? | 6.7% | 23.1µM* | -4.4 | -8.6
Cc1cccc(C(=O)Nc2ccc(C(=O)N/N=C/c3ccc4c(c3)OCO4)cc2)c1 | ? | ? | 1.2% | ? | 2.0 | -1.7
Nc1nn(-c2ccccc2)c(N)c1N=Nc1cccc(F)c1 | 5.8µM* | ? | -8.0% | ? | 24.7 | -26.5
CCC1CCCCN1C(=O)c1ccc([N+](=O)[O-])o1 (configuration not stated) | i | 13.8% | -1.3% | i | -1.1 | -97.0*
CCOC(=O)CN1C(=O)S/C(=C/c2ccc3c(c2)n(C)c(=O)n3C)C1=O | i | 23.5% | -1.8% | i | 3.9 | -1.9
CCN(CC)S(=O)(=O)c1ccc(OC)c(NC(=O)c2ccc(N3CCCC3=O)cc2)c1 | i | -0.6% | -6.9% | i | -4.4 | 11.8
SMILES | KB-3-1 cytotox | Nrf2 inh | A549 viability | KB-V1 MDR tox | PI4K2A block | Giardia killer
CCN(CC)S(=O)(=O)c1cccc(S(=O)(=O)N2CCCCC2)c1 | i | 4.9% | -1.6% | i | -0.9 | 3.5
Cc1[nH]c2ccccc2c1CN1CCC(Cc2ccccc2)CC1 | i | -2.7% | 3.2% | 18.4µM* | -11.4 | 0.6
C=CCn1c(SCCOc2ccc(OC)cc2)nnc1C(C)NC(=O)Cc1ccc(OC)cc1 (configuration not stated) | ? | 23.1µM* | -12.1% | ? | 0.0 | -16.5
COc1ccc2c(c1OC)C(=O)N1c3ccccc3C(=O)N(c3ccccc3F)C21 (configuration not stated) | i | ? | ? | 5.8µM* | -0.6 | -18.9
CCCCN1C(=O)/C(=C/C=C2\Oc3ccccc3N2CC)SC1=S | i | -9.7% | ? | i | 3.7 | 20.8
Cc1ccccc1Cn1nc(C)c(NC(=O)c2cc(-c3ccco3)on2)c1C | i | 17.6% | 11.9% | i | 4.6 | -2.4
COc1ccccc1N1CCN(C(=O)c2cc(-c3ccc4c(c3)OCO4)on2)CC1 | i | . | -4.6% | 16.4µM* | 5.3 | -8.1
Cc1cn(C(=O)c2ccccc2)c(=S)n1-c1ccc(Br)cc1 | i | ? | ? | 14.6µM* | -1.8 | -4.2
Cc1c(Cl)cccc1Nc1nc(N)nc(CSCCO)n1 | i | -3.5% | -3.2% | i | -8.0 | -5.8
COc1ccc(-c2noc(CSc3nnc(C)n3-c3cccc(C)c3)n2)cc1 | i | ? | -6.9% | i | -8.6 | .
O=C1/C(=C/Nc2ccc3c(c2)OCO3)CCc2ccccc21 | ? | ? | ? | 23.1µM* | ? | ?
COc1cc(C(=O)Nc2ccc(C)cc2)c2ccccc2n1 | 0.82µM* | ? | 0.4% | ? | 5.9 | 12.4
Cc1occc1C(=O)Nc1sc2c(c1C(N)=O)CCC(C(C)(C)C)C2 (configuration not stated) | i | 7.4% | -0.8% | i | -1.9 | 10.6
C=CCSc1cc(C)nc2c(-c3ccccc3)cnn12 | ? | ? | -1.6% | 8.2µM* | 0.8 | -12.4
CCOc1ccc(N(CC(=O)Nc2c(C)n(C)n(-c3ccccc3)c2=O)S(=O)(=O)c2cccs2)cc1 | . | . | . | . | 1.4 | .
CC1CCN(C(=O)c2ccc([N+](=O)[O-])o2)CC1 | i | 1.8% | -5.4% | i | 1.7 | ?
CCOc1ccc(-c2cc(C(C)=O)c3n(c2=O)CCC3)cc1 | . | . | . | . | -10.1 | .
COc1ccc(NC(=O)CCC2CCCCC2)cc1S(=O)(=O)N1CCCCC1 | 5.17µM* | ? | -11.2% | 3.26µM* | 0.2 | 0.8
CCOC(=O)[C@]12CCCCC/C=C\1N(Cc1ccc(OC)cc1)C(=O)[C@H]2CC(=O)NCC1CCCCC1 | . | . | . | . | -0.5 | .
CC1(C)CC(=O)C(C(C2=C(O)CC(C)(C)CC2=O)c2ccc(Br)s2)C(=O)C1 (configuration not stated) | ? | 2.4% | -0.5% | 20.6µM* | ? | 7.4
CCC(=O)Nc1ccc(C(=O)CSc2nc3ccc(C)cc3[nH]2)cc1 | ? | 1.1% | -8.4% | i | -3.0 | 0.7
